# Bioassay records (PubChem)
# An excerpt weighted towards active compounds, which were near 4.1% of everything screened.
# LMP1 NFkB inh = EBV LMP1-driven NF-kappaB luciferase reporter inhibitors, primary screen, cell-based, luminescence, single point; 350,000 compounds, 0.69% hits; AID 504558, 2011; inhibition, % at 12.5 µM; LMP1-induced NF-kappaB luciferase reporter cells; in the data active means inhibition above about 41%; inconclusive means no clear call, values can overlap the other calls
# Shn3 inh set2 = reduction of Shn3 3'UTR firefly luciferase signal, primary screen, Schnurri-3 inhibitor project, cell-based, Clone20 osteoblasts, set 2; Clone20 osteoblast Shn3 3'UTR firefly luciferase, 24 h; inhibition, % at 12.5 µM; 360,000 compounds, 0.52% hits;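 active means mean inhibition of at least 75% with every replicate also reaching 75%; inconclusive means mean inhibition at least 75% but some replicate below; inactive means mean inhibition below 75%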
# TWEAK-Fn14 inh = inhibitors of TWEAK-Fn14 signaling, primary screen, luciferase reporter cells, uHTS; TWEAK-stimulated Fn14 reporter cells, luciferase luminescence, 8 h; inhibition, % at 10 µM; 360,000 compounds, 2% hits; AID 1159606, 2016; in the data active means inhibition above about 50%
# Peg3 prom inh-1 = Peg3 promoter-driven luciferase inhibitors, primary screen, cell-based, HeLa, luciferase luminescence | HeLa PEG-Prom luciferase reporter, overnight | inhibition, % at 20 µM | 360,000 compounds, 1.7% hits;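 active means inhibition of at least 50% at 20 µM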
# TROY NFkB inh = inhibitors of TROY-driven NF-kB signaling, primary screen, Q293 LMP1-TROYcd cells, NF-kB luciferase, uHTS; Q293 LMP1-TROYcd NF-kB luciferase reporter, 4 h; inhibition, % at 10 µM; 360,000 compounds, 0.98% hits; AID 1347056, 2019;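 active means compounds whose plate-normalised and pattern-corrected inhibition of the luciferase reporter signal at the single screening dose is 50% or more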
# TRPM1 prom inh = inhibitors of MITF-dependent TRPM1 promoter reporter, primary screen, cell-based, SK-MEL-5, single point, luciferase. SK-MEL-5 TRPM1 promoter luciferase, 24 h. inhibition, % at 12.5 µM. 330,000 compounds, 0.83% hits. AID 488899, 2010;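 active means mean inhibition across replicates of 60% or more, whatever share of single replicates reaches that level; inconclusive means some that reach 60%, reason not given; inactive means mean inhibition across replicates below 60%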
# Peg3 prom inh-2 = Peg3 promoter reporter inhibitors, retest, confirmation, cell-based, HeLa, luciferase reporter, single concentration. 1,300 compounds, 84% hits. HeLa PEG-Prom luciferase reporter, luminescence, overnight. shares compounds with Peg3 prom inh-1. inhibition, % at 20 µM;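 active means at 20 µM dose, 40% or more inhibition averaged across four replicates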
# Numbers stand for hits; – = inactive; ? = inconclusive; · = no result shown.
SMILES,LMP1 NFkB inh,Shn3 inh set2,TWEAK-Fn14 inh,Peg3 prom inh-1,TROY NFkB inh,TRPM1 prom inh,Peg3 prom inh-2
O=C(COc1ccc2ccccc2c1)NNC(=O)Cc1ccccc1,–,–,–,–,–,–,·
CCn1cc(C(=O)NCCC(C)C)c(=O)c2cc(F)c(N3CCN(C(=O)c4ccco4)CC3)cc21,–,–,–,64,–,–,49
CCc1ccccc1N(CC)C(=O)C1CCN(c2ncnc3c2nc2n3CCCCC2)CC1,–,–,–,56,–,–,–
CCC(=O)N(CCc1ccccc1)Cc1cc2cccc(C)c2[nH]c1=O,–,–,–,–,–,–,·
CCCCC(=O)NC(c1ccccc1)c1ccc2cccnc2c1O (centres undefined),48,93,–,55,–,65,88
CCOc1ccc(S(=O)(=O)N2CCN(C(=O)c3ccc(Cl)c(S(=O)(=O)N4CCOCC4)c3)CC2)cc1,–,–,–,–,–,–,·
C=CCC[C@@H](Cc1ccc(F)cc1)C(=O)OC[C@@H](Cc1c[nH]c2ccccc12)NC(=O)[C@H](CC=C)CC(=O)N[C@H](CO)Cc1ccccc1,–,–,–,52,–,–,–
C=CCn1c(=NC(=O)c2ccc(S(=O)(=O)N3CCc4ccccc4C3)cc2)sc2cc(S(N)(=O)=O)ccc21,–,–,–,72.1,–,–,–
CCc1nc(N2CCN(CC(=O)NCC3CCCO3)CC2)c(C#N)c2c1COC(C)(C)C2 (centres undefined),–,–,–,–,–,–,·
COc1ccc(N(Cc2cc3cc(OC)ccc3[nH]c2=O)S(=O)(=O)c2ccc(NC(C)=O)cc2)cc1,–,–,–,62,–,–,61
C[C@]12c3[nH]c4ccccc4c3CCN1C(=O)C(CC(=O)NCCN1CCOCC1)C[C@@H]2C(=O)N1CCCCC1 (some centres undefined),–,–,–,–,–,–,·
COc1ccc(Br)c(C(=O)N(C)CC(=O)Nc2ccc(N3CCOCC3)cc2)c1,–,–,–,–,–,–,·
COc1ccc(CNC(=O)Nc2nc(C(N)Cc3ccc(F)cc3)cs2)cc1 (centres undefined),·,–,–,96,–,·,98
CC(=O)NC(c1ccc(C(C)C)cc1)c1ccc2cccnc2c1O (centres undefined),57,92,–,57,–,?,70
Cc1cc(C(=O)COC(=O)c2ccccc2O)c(C)n1Cc1cccs1,87.2,91.2,102.2,90.7,64.0,90.4,87.0
O=C(/C=C/c1ccc(F)cc1)NC(=S)NNC(=O)c1cnccn1,–,89,–,55,–,–,40
O=C(Nc1cccc2cccnc12)c1ccc(Br)cc1Br,–,–,–,–,–,–,·
CCOC(=O)Cc1csc(SCC(=O)NC2CCC(C)CC2)n1 (centres undefined),–,–,–,–,–,–,·
Cc1cc(C)cc(-n2ncc3c2CCCC3NC(=O)c2cc(C)n(C)n2)c1 (centres undefined),–,–,–,–,–,–,·
O=[N+]([O-])c1ccc(NN=Cc2cccc([N+](=O)[O-])c2)cc1,–,–,–,–,–,–,·
Cc1ccc(Cn2c(CCNc3nc(-c4ccc(Cl)c([N+](=O)[O-])c4)cs3)nc3cc(Cl)c(Cl)cc32)cc1,–,–,–,73,–,–,–
C/C(=N\NC(=O)c1nnn(-c2nonc2N)c1CN(C)c1ccccc1)c1ccccc1O,–,–,–,50.5,–,–,70.6
CCc1ccc(/C=C2\SC(=S)N(CCCC(=O)Nc3ccccn3)C2=O)cc1,52,–,–,82,72,–,80
CN(C)CCNc1ccc(CO)c2oc3ccc(O)cc3c(=O)c12,–,–,–,97,–,–,90
CC1(C)Cc2ccccc2C(C(=O)c2ccccc2)=N1,–,–,–,–,–,–,·
CC(C)(NS(=O)(=O)OCC(Cl)(Cl)Cl)c1ccccc1,–,–,–,–,–,–,·
